# Test results taken from the supplement of paper PMC6555819.
# How the values were obtained:
# Experiment in all cases: PBM binding z-score (relative to random genomic background probes); higher = stronger binding; sequences stand for … in GC…GCGATTGACAGCGTAGAATGAAGG
# [1] = tested on: FXR:RXRa (NR concentration 270 nM, RXRa partner concentration 90 nM)
# Outline: (§1)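 Regression normalization was applied to scanned fluorescence from custom Agilent 4×180K protein-binding microarrays. Before scanning, arrays were incubated 1 h with ligand-free nuclear receptor dimers, and binding was detected with antibodies against each partner (one per run). Binding z-scores use the random background probes as reference.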
# [2] = tested on: LXRa:RXRa (NR concentration 270 nM, RXRa partner concentration 90 nM)
# Outline: as §1
# [3] = tested on: LXRa homodimer (NR concentration 270 nM)
# Outline: as §1
# [4] = tested on: LXRb:RXRa (NR concentration 270 nM, RXRa partner concentration 90 nM)
# Outline: as §1
# [5] = tested on: LXRb homodimer (NR concentration 270 nM)
# Outline: as §1
# [6] = tested on: PPARa:RXRa (NR concentration 270 nM, RXRa partner concentration 90 nM)
# Outline: as §1
# [7] = tested on: PPARg:RXRa (NR concentration 180 nM, RXRa partner concentration 90 nM)
# Outline: as §1
# [8] = tested on: PPARg:RXRa 270nM:90nM, anti-RXR (NR concentration 270 nM, RXRa partner concentration 90 nM)
# Outline: as §1
# [9] = tested on: PPARg:RXRa 30nM:10nM, anti-RXR (NR concentration 30 nM, RXRa partner concentration 10 nM)
# Outline: as §1
# [10] = tested on: PPARg:RXRa 90nM:30nM, anti-RXR (NR concentration 90 nM, RXRa partner concentration 30 nM)
# Outline: as §1
# [11] = tested on: PPARg:RXRa DBDmut IVT, anti-RXR (DBD mutation: RXRa K156A/R161A, NR concentration 270 nM, RXRa partner concentration 90 nM)
# Outline: as §1
# [12] = tested on: PPARg:RXRa IVT, anti-PPARg (NR concentration 270 nM, RXRa partner concentration 90 nM)
# Outline: as §1
# [13] = tested on: PPARg DBDmut:RXRa IVT, anti-PPARg (DBD mutation: PPARg1 K132A/R137A, NR concentration 270 nM, RXRa partner concentration 90 nM)
# Outline: as §1
# [14] = tested on: PPARg DBDmut IVT, anti-PPARg (DBD mutation: PPARg1 K132A/R137A, NR concentration 270 nM)
# Outline: as §1
# [15] = tested on: PPARg homodimer (NR concentration 180 nM)
# Outline: as §1
# [16] = tested on: PXR:RXRa (NR concentration 270 nM, RXRa partner concentration 90 nM)
# Outline: as §1
# [17] = tested on: PXR homodimer (NR concentration 270 nM)
# Outline: as §1
# [18] = tested on: RARa:RXR (NR concentration 270 nM, RXRa partner concentration 90 nM)
# Outline: as §1
# [19] = tested on: RARa homodimer (NR concentration 270 nM)
# Outline: as §1
# [20] = tested on: RARb:RXRa (NR concentration 270 nM, RXRa partner concentration 90 nM)
# Outline: as §1
Sequence,PBM binding z-score [1],PBM binding z-score [2],PBM binding z-score [3],PBM binding z-score [4],PBM binding z-score [5],PBM binding z-score [6],PBM binding z-score [7],PBM binding z-score [8],PBM binding z-score [9],PBM binding z-score [10],PBM binding z-score [11],PBM binding z-score [12],PBM binding z-score [13],PBM binding z-score [14],PBM binding z-score [15],PBM binding z-score [16],PBM binding z-score [17],PBM binding z-score [18],PBM binding z-score [19],PBM binding z-score [20]
CCTCGGAGGACGGAAGGTCAGAGCTGTCCGCTTT,1.07,1.43,-0.129,0.901,-1.26,1.57,-0.636,0.361,-0.964,-0.314,-0.591,-0.453,-1.93,-2.58,1.18,1.33,0.186,1.76,-0.121,2.6
TCCAGCAGGCCAGAGGGTCACTCAAGAGGTACGG,0.97,1.16,-0.45,1.18,-1.14,2.23,0.983,1.87,1.59,1.79,0.933,0.217,-0.437,-1.27,0.577,1.45,-0.376,2.3,-0.207,2.2
ACTATTAGTTGAGACGAGGCCAACCGATAGGTTG,0.859,0.188,0.0694,-0.0266,0.238,0.13,0.24,-0.0513,-0.341,-0.176,-0.553,0.338,-0.0845,1.03,0.634,0.673,0.177,0.671,0.555,0.81
ACTAGCAGGCCAAGGGTCCCTCAAGATTAGTCCG,-0.253,-0.502,-0.631,-0.64,-1.13,1.09,2.3,4.09,1.73,3.84,0.0687,0.882,-0.919,-0.963,-0.0936,-0.598,-0.427,-0.327,-1.05,0.381
TCATATAGGTAATACAGGGGAAAGTCGGCATCTA,1.29,1.31,0.263,1.21,0.513,1.55,1.01,2.49,4.47,3.25,4.42,2.56,1.36,0.581,0.957,0.783,0.581,1.08,0.911,0.566
AGAACGAGGGCACTCTGAGTTGATAGCAGAGTAG,0.473,0.561,-0.613,-0.0145,-0.411,1.35,1.21,1.19,-0.0176,0.277,3.52,2.74,0.243,-0.0516,-0.209,1.14,-0.0913,0.301,-0.677,1.84
ATCTCTAGGTAACCCAGTTCAGTGAATGCCGAAC,0.242,0.741,0.606,0.843,0.72,1.72,1.52,1.69,0.311,1.12,4.06,4.47,1.33,1.28,1.12,1.64,1.23,0.719,0.547,0.652
CGTCCAAGTTCAAGGTCAGTGAAAGAGACTCGAA,4.93,4.22,1.93,3.18,0.857,4.02,2.06,2.5,0.198,1.24,0.857,1.87,0.331,-0.271,4.01,4.56,3.81,3.81,2.09,4.49
CGTCCAAGGTCAGACAGGTCAGTGAATGCCGAGT,5.43,4.15,1.39,3.43,0.134,4.25,2.72,3.38,0.54,1.85,2.43,2.79,-0.527,-0.665,2.82,4.38,6.4,4.28,0.847,4.93
TCGAGTAGCTTAGTCGGGGCATTCAGCCAACATA,-0.445,-0.555,-0.699,-0.343,-0.785,-0.102,-0.707,-0.0775,0.66,0.255,0.289,-0.763,-1.22,-0.887,-1.34,-0.503,-1.1,-0.495,-0.83,-0.355
GATACAGGGTCAAGGCCAGAGTTCGCGTATTGAT,6.64,4.34,0.289,3.72,-0.198,5.66,5.99,5.93,2.4,4.93,2.6,3.98,0.606,-0.0978,2.3,5.07,1.99,5.07,1.32,4.49
ATCTCTAGGTAAGTCTCAGTTCAGTGAAGAACGC,0.588,0.489,0.754,0.383,1.26,0.246,-0.297,0.387,0.236,0.632,1.77,1.38,1.04,1.5,1.22,1.23,2.14,0.749,1.44,0.564
TAGCCTAGGTCATGCGGGCCAGTACAGTGTCGGC,4.21,2.99,0.179,1.48,-0.174,3.65,2.42,2.56,0.126,1.61,1.55,2.81,0.187,-0.334,1.24,1.55,-0.513,2.47,-0.899,3.61
AATCCAGGGTCATCGTAGGCCAGAGTACGCACAG,7.58,6.18,1.65,4.8,0.807,5.75,6.7,6.07,3.18,4.59,2.54,4.33,1.57,0.689,2.41,5.14,0.854,5.49,1.2,4.32
CTCGAAAGGTCGGTTGAGGTAAGTATACGGATAA,1.93,1.41,-0.197,1.28,-0.165,2.34,0.4,0.787,0.0171,0.608,-0.106,0.306,-0.141,0.138,0.476,2.45,0.12,1.54,-0.0404,2.64
GCAATTAGTTGAAAGGGCAACCGAATGATTCTCG,0.0908,0.491,0.0352,0.496,-0.314,2.69,3.22,5.14,3.49,5.31,0.317,1.39,0.151,0.483,0.967,0.692,0.161,1.46,1.18,2.15
CGAACTAGGTCAGATCAGGACAGTGAAGGATGAT,2.96,0.93,-0.182,0.466,-0.387,3.07,5.57,4.64,1.82,3.82,7.59,7.23,0.934,0.164,1.18,1.83,0.129,1.19,-0.0983,3.17
CCTCGGAGGACAGAAGGTAAGAGCTGTCCGCTTT,-0.304,-0.532,-0.965,-1.02,-1.17,-0.652,-0.402,-0.815,-1.03,-0.914,-0.432,-0.658,-1.58,-1.77,-0.354,-0.918,-0.487,-0.713,-0.583,0.19
